Experimental data: PubChem BioAssay AID434970 (Sanford-Burnham Center for Chemical Genomics, 2010)
Hit rate of the full screen: of about 11,000 compounds, about 310 (2.8%) were called active. Rule as the data show it: active = activity change below about -85%; inactive = the rest. The entries come from a sample that favours actives as a whole.

The compounds below were run on intestinal alkaline phosphatase [Mus musculus] (assay: mouse intestinal phosphatase enzyme activation – biochemical, luminescence, single concentration, confirmation (AID 434970)). Settings: purified mouse IAP, CDP-Star luminescence, 30 min, at 10 µM; activation factor: measured here: IAP activation factor, stronger effect = higher value; activity change, negative = activation: stronger effect = lower value.

| SMILES | activation factor | activity change, negative = activation |
| --- | --- | --- |
| CCOc1ccc(NC(=O)CC(c2ccccc2)c2ccc(F)cc2)cc1 (centres undefined) | 1.44 | -43.6% (inactive) |
| COc1ccc(NC2=C(C(C)=O)C(c3ccc(OC)c(OC)c3)C(C(C)=O)C(C)(O)C2)cc1 (centres undefined) | 1.08 | -7.85% (inactive) |
| Cc1ccc(SCCNC(=S)Nc2ccc(C)c(C)c2)cc1 | 1.46 | -45.9% (inactive) |
| CCN(CC)c1ccc(S(=O)(=O)N2CCOCC2)cc1NC(=O)Nc1ccccc1 | 2.53 | -153% (active) |
| Cc1ccc(NC(=O)Nc2ccc(F)c(Cl)c2)cc1 | 1.35 | -35% (inactive) |
| CC(C)CNC(=O)c1ccccc1NC(=O)Nc1ccccc1 | 0.949 | 5.15% (inactive) |
| COCCNC(=O)CN(C)S(=O)(=O)c1ccc2c(c1)OCCO2 | 0.928 | 7.15% (inactive) |
| Cc1sc2nc(SCC(=O)Nc3c(C)n(C)n(-c4ccccc4)c3=O)n(C)c(=O)c2c1C | 0.771 | 22.9% (inactive) |
| Cc1cccc(C2=NN(c3ccccc3)[C@H](CO)[C@H]2c2ccc(F)cc2)c1 | 1.73 | -72.7% (inactive) |
| O=C(Nc1ccc(OC(F)F)cc1)Nc1cccc(C(F)(F)F)c1 | 1.99 | -99.2% (active) |
| Fc1cccc(NC(=S)NCc2ccc(Cl)cc2)c1 | 1.31 | -30.9% (inactive) |
| Cc1cc(C(=O)CSc2nnc(-c3cccc(F)c3)n2N)c(C)n1Cc1ccc2c(c1)OCO2 | 0.849 | 15.2% (inactive) |
| Cn1nc(OC(=O)Nc2cccc(Cl)c2)cc1C(F)(F)F | 2.51 | -151% (active) |
| O=C(Cc1ccccc1)NC(NC(=S)Nc1cc(Cl)ccc1Cl)C(Cl)(Cl)Cl (centres undefined) | 0.912 | 8.8% (inactive) |
| CC(C)[C@@H](CO)N(C)S(=O)(=O)c1ccccc1Br | 1.01 | -0.85% (inactive) |
| CCOC(=O)CCc1c(C)c(C#N)c2nc3ccccc3n2c1-n1cnc2ccccc21 | 1.02 | -1.8% (inactive) |
| COc1cc(NC(=O)C2CCCN(c3ncccn3)C2)cc(OC)c1 (centres undefined) | 1.11 | -10.6% (inactive) |
| COc1ccccc1CN1CCC(n2nccc2NC(=O)CCCc2ccccc2)CC1 | 2.08 | -108% (active) |
| CC(/C=N/n1cnnc1)=C\c1ccccc1 | 1.02 | -1.9% (inactive) |
| COC(=O)c1cn(CC(=O)NC2CCCCC2)c2ccccc12 | 1.04 | -3.9% (inactive) |
| CSc1cccc(NC(=O)Nc2nc3c(C)cccc3s2)c1 | 1.45 | -45% (inactive) |

| SMILES | activation factor | activity change, negative = activation |
| --- | --- | --- |
| COC(=O)c1ccccc1NC(=O)Nc1ccc2c(c1)OCO2 | 1.08 | -8% (inactive) |
| O=C(NCc1ccccc1)c1cc2nc(C3CC3)cc(C(F)(F)F)n2n1 | 0.96 | 4% (inactive) |
| C[C@H](CO)N1C[C@H](C)[C@@H](CN(C)S(=O)(=O)c2ccc(F)cc2)Oc2ccc(NC(=O)NC3CCCCC3)cc2C1=O | 2.2 | -120% (active) |
| CCC(C)(C)NC(=O)C(c1ccccc1)N(C(=O)c1csnn1)C1CC1 (centres undefined) | 0.99 | 1% (inactive) |
| C#CCOCCOCCOCCNc1nc(N2CCN(C(=O)CCCCCCCCCCNC(=O)[C@H]([C@@H](C)CC)n3cc(CCCCN=C(N)N)nn3)CC2)nc(N2CCN(C(=O)CCCCCCCCCCNC(=O)[C@H](CO)n3cc(CCCCCN)nn3)CC2)n1 | 6.62 | -562% (active) |
| Cc1[nH]c2ccccc2c1C(=O)COC(=O)C1CC(=O)N(Cc2ccco2)C1 (centres undefined) | 1.14 | -13.6% (inactive) |
| Nc1ncnc2c1ncn2[C@@H]1O[C@H](CNS(=O)(=O)c2cc(S(=O)(=O)c3ccccc3)cs2)[C@@H](O)[C@H]1O | 1.08 | -7.65% (inactive) |
| CCCCOC(=O)C1=C(C)NC2=C(C(=O)CCC2)C1c1cc(OC)ccc1OC (centres undefined) | 1.09 | -9.15% (inactive) |
| O=C(Nc1cccc(C(F)(F)F)c1)NC1CCCCC1 | 2.1 | -110% (active) |
| COC(=O)c1cn(NC(=O)C2CCCO2)c(=O)c2ccccc12 (centres undefined) | 1.03 | -3.3% (inactive) |
| O=C(Nc1cccc(-c2cccc(Cl)c2)c1)C1CCN(Cc2ccon2)CC1 | 1.73 | -73.1% (active) |
| COc1ccc(C2CC(c3cccc(C(F)(F)F)c3)=NN2c2ccc(S(N)(=O)=O)cc2)cc1 (centres undefined) | 1.51 | -50.8% (inactive) |
| Cc1c(Cl)cccc1NC(=O)CCN1CCCCCC1 | 0.984 | 1.6% (inactive) |
| O=C(Nc1cccc(-c2cccc(Cl)c2)c1)C1CCN(C2CCC2)CC1 | 3.94 | -294% (active) |
| COCCN(CC(=O)NCc1ccc2c(c1)OCO2)C(=O)CCC(=O)Nc1nccs1 | 0.99 | 1% (inactive) |
| CC(=O)c1cccc(NC(=O)CCNS(=O)(=O)c2cccc(C(C)=O)c2)c1 | 0.929 | 7.05% (inactive) |
| Cc1ccc(NCc2nnc(SCC(N)=O)n2CC2CCCO2)c(C)c1 (centres undefined) | 1.09 | -9.4% (inactive) |
| COc1ccc(NC(=O)Nc2ccc3c(c2)N(C)C(=O)CS3)cc1Cl | 1.91 | -90.9% (inactive) |
| COc1ccc(COC(=O)Nc2cc3c(C(F)(F)F)nn(C)c3s2)cc1 | 1.23 | -23.1% (inactive) |
| CCCC1(C(=O)OCC)NC(c2cc(OC)c(OC)c(OC)c2)C2C(=O)N(CC)C(=O)C21 (centres undefined) | 0.957 | 4.35% (inactive) |
| COc1ccc(NC(=O)Nc2ccc3c(c2)C(=O)N([C@H](C)CO)C[C@H](C)[C@@H](CN(C)S(=O)(=O)c2cccs2)O3)cc1 | 2.1 | -110% (active) |

| SMILES | activation factor | activity change, negative = activation |
| --- | --- | --- |
| COc1ccc(CN(C(=O)c2ccco2)C2CC(C)N(C)CC2C)cc1 (centres undefined) | 0.982 | 1.75% (inactive) |
| COc1cccc(NC(=O)NCCCSC2CCCCC2)c1 | 1.68 | -67.6% (inactive) |
| C#CCOCCOCCOCCNc1nc(N2CCN(C(=O)CCCCCCCCCCNC(=O)Cn3cc(CCCCCN)nn3)CC2)nc(N2CCN(C(=O)CCCCCCCCCCNC(=O)Cn3cc(C[C@@H](C)O)nn3)CC2)n1 | 2.22 | -122% (active) |
| Cc1ccc(CC(NC(=O)C2CCCCC2)C(=O)O)cc1 (centres undefined) | 1.07 | -6.55% (inactive) |
| O=C(c1ccc(S(=O)(=O)N2CCCCC2)cc1)N1CCCc2ccccc21 | 0.98 | 2.05% (inactive) |
| COc1ccccc1C(=O)Nc1cccc(SC)c1 | 1.12 | -11.6% (inactive) |
| C#CCOCCOCCOCCNc1nc(N2CCN(C(=O)CCCCCCCCCCNC(=O)[C@H]([C@@H](C)CC)n3cc(CCCCN=C(N)N)nn3)CC2)nc(N2CCN(C(=O)CCCCCCCCCCNC(=O)[C@H](CCCCN)n3cc(C)nn3)CC2)n1 | 8.54 | -754% (active) |
| Cn1c(CCN2CCOCC2)nc2cc(NC(=O)COc3ccc(Cl)cc3)ccc21 | 0.927 | 7.3% (inactive) |
| CCC(C)c1ccc(NC(=O)C2CC2)cc1 (centres undefined) | 1.07 | -7.35% (inactive) |
| O=C(NCCc1ccc(F)cc1)N1CCOCC1 | 1.01 | -0.6% (inactive) |
| COc1ccc(CNC(=O)C[C@H]2C[C@H](C(=O)N3CCOCC3)[C@@]3(C)c4[nH]c5cc(CCC(=O)N(C)C)ccc5c4CCN3C2=O)cc1OC | 1.08 | -8.2% (inactive) |
| C#CCOCCOCCOCCNc1nc(N2CCN(C(=O)CCCCCCCCCCNC(=O)[C@H]([C@@H](C)CC)n3cc(CCCCN=C(N)N)nn3)CC2)nc(N2CCN(C(=O)CCCCCCCCCCNC(=O)[C@H](CO)n3cc(CCCSC)nn3)CC2)n1 | 15.4 | -1440% (active) |
| O=C(Nc1ccc(Br)cc1)Nc1ccccc1F | 1.81 | -81.1% (inactive) |
| CCN1Cc2cc(OC)ccc2-c2ccccc2S1(=O)=O | 1.15 | -14.7% (inactive) |
| CCCCCCCCCCCC(=O)NC(C(=O)OCC)C(O)c1cccc([N+](=O)[O-])c1 (centres undefined) | 1.03 | -2.65% (inactive) |
| CCCN1CCN(C(=O)c2cn(CC(C)C)c(=O)c3cc(OC)c(OC)cc23)CC1 | 1.04 | -4.4% (inactive) |
| COc1ccc(C(c2nnnn2Cc2cccs2)N2CCN(c3ccc(F)cc3)CC2)cc1OC (centres undefined) | 0.985 | 1.5% (inactive) |
| Cc1ccc(NC(=O)NCC2CCN(Cc3cc(C)ccc3Cl)CC2)c(C)c1 | 1.87 | -86.8% (active) |
| CCNc1nc(NC(C)(C)C)nc(SC(C(C)=O)C(C)=O)n1 | 1.04 | -4.2% (inactive) |
| CCCCOc1ccc(-c2nnc(-c3ccncc3)o2)cc1 | 0.94 | 6.05% (inactive) |
| CC(=O)Nc1ccc(Nc2nc(C)nc3c2oc2ccccc23)cc1 | 1.01 | -1.3% (inactive) |

| SMILES | activation factor | activity change, negative = activation |
| --- | --- | --- |
| O=C(NCC1CCN(Cc2ccccc2Cl)CC1)Nc1cccc(Cl)c1 | 1.77 | -77.5% (inactive) |
| Cc1ccccc1NC(=O)/C(=C\c1cccs1)NC(=O)c1ccccc1 | 1.02 | -1.5% (inactive) |
| CCOC(=O)C1CCN(CCC(=O)Nc2ccccc2Cl)CC1 | 0.996 | 0.35% (inactive) |
| Cc1cccc(C2=NN(c3ccccc3)[C@@H](C(=O)N3CCOC3=O)[C@@H]2c2ccccc2)c1 | 0.97 | 3% (inactive) |
| Cc1noc2ncnc(Sc3c(Cl)cccc3Cl)c12 | 0.906 | 9.4% (inactive) |
| C#CCOCCOCCOCCNc1nc(N2CCN(C(=O)CCCCCCCCCCNC(=O)[C@@H](CCC(=O)O)n3cc(CCCCCN)nn3)CC2)nc(N2CCN(C(=O)CCCCCCCCCCNC(=O)[C@H]([C@@H](C)CC)n3cc(CCCCCN)nn3)CC2)n1 | 2.75 | -176% (active) |
| CCCN1C2CCCC1CC(NC(=O)Nc1cccc(C(C)=O)c1)C2 (centres undefined) | 1.05 | -5.35% (inactive) |
| O=C(Nc1cccn(Cc2ccc(F)cc2)c1=O)NC1CCCCC1 | 0.962 | 3.75% (inactive) |
| COc1ccccc1C(CC(=O)Nc1ccc(Cl)cc1)c1ccc(OC(C)C)cc1 (centres undefined) | 1.91 | -90.9% (active) |
| COc1ccc(-n2ncc3c(=O)n(CC(=O)N4c5ccccc5CC4C)cnc32)cc1 (centres undefined) | 1 | -0.2% (inactive) |
| CC(Sc1nc2ccccc2n1C)C(=O)NC(c1ccccc1)c1ccccc1 (centres undefined) | 0.982 | 1.75% (inactive) |
| O=C(NCc1ccccn1)NC12CC3CC(CC(C3)C1)C2 | 1.06 | -6.25% (inactive) |
| CCOC(=O)C1=CNS(=O)(=O)NC1c1cccc(O)c1 (centres undefined) | 1.05 | -5.15% (inactive) |
| O=C(O)C1C2C=CC(O2)C1C(=O)NCCC1=CCCCC1 (centres undefined) | 1.12 | -12.2% (inactive) |
| O=C(NCCc1ccccc1)c1nc2nc(-c3cccs3)cc(C(F)(F)F)n2n1 | 0.956 | 4.4% (inactive) |
| COc1ccc2cc(C[C@@H]3CC[C@@H](CNC(N)=O)O3)ccc2c1 | 0.994 | 0.55% (inactive) |
| Cc1nn(Cc2c(Cl)cccc2Cl)c(C)c1NC(=O)c1cn(-c2ccccc2)nc1-c1ccccc1 | 1.74 | -73.8% (active) |
| O=C(Nc1ccccc1)c1ccc(S(=O)(=O)N2CCOCC2)cc1 | 1.01 | -1.35% (inactive) |
| CC[C@H](C)Cc1cn([C@@H](CCCCNC(=O)OC(C)(C)C)C(=O)NCCCCCCCCCCC(=O)N2CCN(C(=O)OC(C)(C)C)CC2)nn1 | 1.57 | -56.9% (inactive) |
